An excerpt weighted towards active compounds, which were near 8.7% of everything screened.
Sfp inh – inhibitors of Bacillus subtilis Sfp phosphopantetheinyl transferase; Q9F4F7; 3.5% of 310,000 active; Biochemical Sfp PPTase activity, qHTS; Potency, µM, for inactives: largest response in the series, negative = inhibition, hits mostly inhibitors;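 further: the enzyme is Sfp with the accession as filed and its product quenches rhodamine fluorescence; 0% = enzyme reaction without inhibitor and -100% = no enzyme wells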
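Fluorescence-quenching assay: 15 nM Sfp-PPTase preincubated 15 min at room temperature with compound, then 5 uM rhodamine-CoA and 12.5 uM BHQ-2-labelled YbbR peptide added. Fluorescence (ex 525/em 598 nm) read at start and after 30 min; difference gives rate.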
BAZ2B block – BAZ2B (human) inhibition | AlphaScreen BAZ2B-H3K14Ac peptide displacement | Potency, µM (highest dose often 114 µM), inactives show at the highest dose activity change, negative = inhibition, actives largely listed as inhibitors | 4.4% of 360,000 active | AID 504333; further: on the % scale 0 is the no-effect control and ±100 the full control effect; nearly all actives have a fitted effect of over 60% in size
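BAZ2B 50 nM plus b-H3(5-23)K14Ac 50 nM, PBS pH 7.4/0.01% Tween-20, 30 min RT; compound added (max 110 uM), 30 min RT; streptavidin donor/Ni-chelate acceptor beads 10 ug/mL final, 20 min dark; AlphaScreen read.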
ALOX12 inh – blocks human arachidonate 12S-lipoxygenase | purified 12hLO, xylenol orange hydroperoxide absorbance | Potency, µM (titrated, usually from 108 µM), for the others: at the top dose activity change, negative = inhibition, hits mostly inhibitors | 1.1% of 580,000 active; further: on the % scale 0 is the no-effect control and ±100 the full control effect
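Purified human 12hLO at 150 nM in 25 mM Hepes, 0.01% Triton X-100, pH 7.0, preincubated 15 min at room temperature with compound. Reaction started with 40 uM arachidonic acid, 30 min at room temperature. Hydroperoxide measured by Fe-xylenol orange, 573/405 nm absorbance ratio.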
G9a block – blocks human histone lysine methyltransferase G9a; G9a H3K9 monomethylation, AlphaScreen, 2 h; Potency, µM (titrated, usually from 102 µM), for the others: at the top dose activity, negative = inhibition, usual class: inhibitors; 8.8% of 350,000 active; AID 504332; further: on the % scale 0 is the no-effect control and ±100 the full control effect; nearly all actives have a fitted effect of over 75% in size
Target sequence (Q96KQ7 913-1193 limits assumed): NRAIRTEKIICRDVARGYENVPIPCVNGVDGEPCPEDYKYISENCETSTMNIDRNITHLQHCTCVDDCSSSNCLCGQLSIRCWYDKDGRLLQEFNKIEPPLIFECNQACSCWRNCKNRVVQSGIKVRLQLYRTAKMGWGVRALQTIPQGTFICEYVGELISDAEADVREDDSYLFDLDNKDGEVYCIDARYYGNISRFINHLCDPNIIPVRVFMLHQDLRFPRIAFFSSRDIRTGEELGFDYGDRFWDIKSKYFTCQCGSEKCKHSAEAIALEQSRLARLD
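Readings reflect AlphaScreen signal from monomethyl-H3K9 antibody detection. HMT at 20 nM; substrate b-H3K9 500 nM; cofactor SAM 20 uM; 2 h RT reaction; compounds tested as titrations in qHTS with 15 min preincubation.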
JMJD2A Tudor – blocks the human JMJD2A Tudor domain; AlphaScreen JMJD2A-Tudor / H3K4me3 peptide binding; Potency, µM (highest dose often 114 µM), inactives show at the highest dose activity change, negative = inhibition, usual class: inhibitors; 4.4% of 390,000 active; O75164; further: on the % scale 0 is the no-effect control and ±100 the full control effect; nearly all actives have a fitted effect of over 50% in size
HP1b chromo inh – blocks HP1-beta chromodomain binding to methylated histone tails. P83916. AlphaScreen HP1-beta / biotin-H3K9me3 peptide binding. Potency, µM (highest dose often 114 µM), without a hit: top-dose activity change, negative = inhibition, most hits filed as inhibitors. 0.56% of 390,000 active; further: nearly all actives have a fitted effect of over 70% in size
Target sequence (P83916 whole entry, looked up): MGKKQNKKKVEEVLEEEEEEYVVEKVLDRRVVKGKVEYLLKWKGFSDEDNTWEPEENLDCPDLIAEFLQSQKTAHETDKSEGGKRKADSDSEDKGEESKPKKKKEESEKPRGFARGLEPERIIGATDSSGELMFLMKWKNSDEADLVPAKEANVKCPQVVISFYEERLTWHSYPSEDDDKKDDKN
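AlphaScreen: HP1-beta (50 nM) preformed 30 min with biotin-H3(1-18)K9me3 peptide (50 nM) in PBS pH 7.4, 0.01% Tween-20. Compound added for 30 min at RT, then streptavidin donor/nickel chelate acceptor beads (10 ug/mL) for 30 min.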
Starred values were filed as active, the others as inactive; ! = not confirmed by another sample; [ ] = another dose, or the depositor's remark. The call rests on the fitted dose curve; in most records, active means well fitted curve in the direction sought with a large enough effect; inconclusive means small, poorly fitted or top-dose-only effect, or another doubt; inactive means no such curve, though single readings can be large; an effect the other way counts as inactive or inconclusive. Potency means the concentration at half of the fitted maximal effect.

`CCCOc1ccc(C(=O)NNC(=S)NC(=O)c2ccco2)cc1` gave Sfp inh 3%, BAZ2B block -12%, ALOX12 inh 40µM*, G9a block 40µM*, JMJD2A Tudor -31% and HP1b chromo inh inconclusive.
`Fc1ccc(CNC(=S)N2CCc3ccccc32)cc1` gave ALOX12 inh -9%.
Cc1ccc(/C=N/NC(=O)Cn2nc(C)c([N+](=O)[O-])c2C)o1 was read as Sfp inh 45µM*, BAZ2B block -18%, ALOX12 inh 191%, G9a block 50µM*, JMJD2A Tudor -22% and HP1b chromo inh 31%.
For COc1ccc(N=C2NC(=O)/C(=C\C=C\c3ccco3)S2)cc1 the results were Sfp inh inconclusive, BAZ2B block 28µM*, ALOX12 inh inconclusive, G9a block 7.1µM*, JMJD2A Tudor 20µM* and HP1b chromo inh 22µM*.
Cn1c(=O)c2c(nc(CN3CCc4ccccc4C3)n2CCCO)n(C)c1=O was read as Sfp inh 12%, BAZ2B block -14%, ALOX12 inh inconclusive, G9a block 11µM*, JMJD2A Tudor 1% and HP1b chromo inh 39%.
For COc1cc(C(=O)NC2CCCc3ccccc32)cc(OC)c1OC (stereo unspecified) the results were Sfp inh 27%, BAZ2B block 0%, ALOX12 inh -5%, G9a block 17%, JMJD2A Tudor -13% and HP1b chromo inh -3%.
`Oc1[nH]c2ccccc2c1/C=N/N1CCCCC1` gave Sfp inh -20%, BAZ2B block -1%, ALOX12 inh inconclusive, G9a block -42%[59 µM], JMJD2A Tudor -23% and HP1b chromo inh 0%.
`O=C(NCCNCCO)c1nc2ccccc2c(=O)[nH]1` gave ALOX12 inh -4%.
For COc1ccc(Cl)cc1S(=O)(=O)N1CCN(CC(=O)Nc2ccccc2C(F)(F)F)CC1 the results were BAZ2B block -2%, ALOX12 inh 3%, G9a block -5%[59 µM], JMJD2A Tudor -13% and HP1b chromo inh 46%.
COc1ccc(/C=C2\CCc3c2nc2ccccc2c3C(=O)O)cc1OC was read as Sfp inh -13%, BAZ2B block -2%, ALOX12 inh inconclusive, G9a block inconclusive, JMJD2A Tudor -5% and HP1b chromo inh 46%.
Screening COc1cc(/C=N/NC(=O)CCn2cnc(-c3ccccc3)c2-c2ccccc2)ccc1O returned Sfp inh -13%, BAZ2B block 45µM*, ALOX12 inh -3%, G9a block 45µM*, JMJD2A Tudor 56µM* and HP1b chromo inh inconclusive.
`Cn1c(C(=O)Nc2ccc(Cl)cc2)cc2cc(Cl)ccc21` gave Sfp inh 13%, BAZ2B block -9%, ALOX12 inh 18µM*, G9a block 45%, JMJD2A Tudor -20% and HP1b chromo inh 57%.
`O=c1oc2ccccc2c(O)c1Cc1cc(Cl)c2cccnc2c1O` gave Sfp inh 26%, BAZ2B block 32µM*, ALOX12 inh 1%, JMJD2A Tudor -36% and HP1b chromo inh 25%.
Screening COc1cc(C)c2c(c1C=O)Oc1c(c(C)c(O)c3c1C(O)OC3=O)OC2=O (stereo unspecified) returned Sfp inh inconclusive, BAZ2B block 79µM*, ALOX12 inh inconclusive, G9a block inconclusive, JMJD2A Tudor 79µM* and HP1b chromo inh -35%.
Screening Cc1cc(C)n(CCC(=O)N2CC(F)(F)C[C@H]2c2nc(C)no2)n1 returned ALOX12 inh 36%.
`COc1ccc(CC(=S)NCCc2ccccc2)cc1` gave Sfp inh 14µM*, BAZ2B block -24%, ALOX12 inh inconclusive, G9a block 1%[0.501 µM], JMJD2A Tudor -13% and HP1b chromo inh inconclusive.
`COc1ccccc1Nc1nc(N)nc(CN2CCN(c3cnccn3)CC2)n1` gave ALOX12 inh 30%.
For COc1ccccc1-n1c(SC)nc2c(sc(=S)n2-c2ccccc2)c1=O the results were Sfp inh 17%, BAZ2B block 1%, ALOX12 inh 0%, G9a block 29%, JMJD2A Tudor 1% and HP1b chromo inh 25%.
Screening CN(C)c1ccc(N=Nc2ccccc2Br)cc1 returned Sfp inh -3%, BAZ2B block 4.5µM*, ALOX12 inh 10%, G9a block 3.5µM*, JMJD2A Tudor 10µM* and HP1b chromo inh 5µM*.
`CCn1c(C)nc2cc(C(=O)NNC(=S)Nc3ccccc3Cl)ccc21` gave Sfp inh 13%, BAZ2B block -2%, ALOX12 inh -8%, G9a block inconclusive, JMJD2A Tudor -16% and HP1b chromo inh 10%.
NC(=O)COc1cccc(NC(=O)CCc2ncc(-c3ccccc3)o2)c1 was read as ALOX12 inh -2%.
CCOC(=O)c1c(C)[nH]c(CCC(=O)NCc2cccc(C)c2)c1C was read as BAZ2B block -14%, ALOX12 inh -14%, G9a block 0%[59 µM], JMJD2A Tudor -10% and HP1b chromo inh 26%[57 µM].
For O=S(c1ccccc1)C(c1ccccc1)c1ccccc1 (stereo unspecified) the results were ALOX12 inh 32µM*, JMJD2A Tudor -1% and HP1b chromo inh 55%.
CCN(CC)S(=O)(=O)c1ccc(N2CCCC2)c(NS(=O)(=O)c2ccc(OC)cc2)c1 was read as Sfp inh -4%, BAZ2B block -7%, ALOX12 inh inconclusive, G9a block 35µM*, JMJD2A Tudor -21% and HP1b chromo inh 34%.
Screening O=C(CCCc1cccs1)N1CCCC1 returned ALOX12 inh -44%.
COc1ccc(Cl)cc1Nc1nc(N)c2ccccc2n1 was read as Sfp inh -17%, BAZ2B block -11%, ALOX12 inh 19%, G9a block 79µM*, JMJD2A Tudor -10% and HP1b chromo inh 35%.
CCOC(=O)C1CCN(S(=O)(=O)c2cn(C)c(=O)n(C)c2=O)CC1 was read as Sfp inh inconclusive, BAZ2B block 14%, ALOX12 inh 17%, G9a block -1%, JMJD2A Tudor -19% and HP1b chromo inh 31%.
O=C(Nc1nnc(SCc2ccccc2)s1)C1=COCCO1 was read as BAZ2B block 10%, ALOX12 inh 2%, G9a block -9%, JMJD2A Tudor -11% and HP1b chromo inh 28%.
Cc1ccc(SCC(=O)N(C)C2CCS(=O)(=O)C2)cc1 (stereo unspecified) was read as Sfp inh 14%, BAZ2B block -21%, ALOX12 inh 20%, G9a block 1%, JMJD2A Tudor 6% and HP1b chromo inh 43%.
Screening COc1ccc(C2/C(=C(\O)c3ccc4c(c3)OCCO4)C(=O)C(=O)N2Cc2cccnc2)cc1 (stereo unspecified) returned Sfp inh 10%, BAZ2B block -5%, ALOX12 inh -20%, G9a block -95%, JMJD2A Tudor 3% and HP1b chromo inh 44%.
